Experimental data from PubChem BioAssay (NCATS).
Results filed as inconclusive are left out. Calls of active or inactive are those of the source. Calls follow the shape of the dose curve; as a rule, active = well fitted curve in the direction sought with a large enough effect; inconclusive = small, poorly fitted or top-dose-only effect, or another doubt; inactive = no such curve, though single readings can be large; an effect the other way counts as inactive or inconclusive.

Legend:
[1] = test system: Zika virus NS2B-NS3 protease (unlinked complex); assay: Primary screen GU Rhodamine qHTS for Zika virus inhibitors: Unlinked NS2B-NS3 protease assay (AID 1347159); also: nearly all actives have a fitted effect of over 60% in size; also: potency is read from the fitted curve at half-maximal effect
Summary of the method: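 Noncovalent NS2B hydrophilic domain/NS3 protease complex (25 nM final) in 10 mM Tris-HCl pH 8.0, 0.01% Tween 20, preincubated 15 min with compounds (up to 114 microM), then 1.5 microM Rhodamine110 substrate. Fluorescence change over 15 min fitted to 4-parameter Hill.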

[2] = test system: Zika virus NS2B-NS3 protease (linked construct); assay: Primary screen NINDS Rhodamine qHTS for Zika virus inhibitors (AID 1347160); also: nearly all actives have a fitted effect of over 55% in size
Summary of the method: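 Purified NS2B-NS3 protease with the NS2B hydrophilic domain joined by a flexible linker (25 nM) in 10 mM Tris-HCl pH 8.0, 0.01% Tween 20, preincubated 15 min at RT with compound; Rhodamine110 peptide substrate 1.5 µM; fluorescence change over 15 min; 4-parameter Hill fit.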

[3] = target: Lysine-specific demethylase 5B (Homo sapiens) (UniProt Q9UGL1); assay: Optimization screen for KDM5B Histone Demethylases FDH coupled qHTS against the LOPAC library (AID 1347166)
Lysine-specific demethylase 5B (Homo sapiens), sequence (Q9UGL1 whole entry, looked up): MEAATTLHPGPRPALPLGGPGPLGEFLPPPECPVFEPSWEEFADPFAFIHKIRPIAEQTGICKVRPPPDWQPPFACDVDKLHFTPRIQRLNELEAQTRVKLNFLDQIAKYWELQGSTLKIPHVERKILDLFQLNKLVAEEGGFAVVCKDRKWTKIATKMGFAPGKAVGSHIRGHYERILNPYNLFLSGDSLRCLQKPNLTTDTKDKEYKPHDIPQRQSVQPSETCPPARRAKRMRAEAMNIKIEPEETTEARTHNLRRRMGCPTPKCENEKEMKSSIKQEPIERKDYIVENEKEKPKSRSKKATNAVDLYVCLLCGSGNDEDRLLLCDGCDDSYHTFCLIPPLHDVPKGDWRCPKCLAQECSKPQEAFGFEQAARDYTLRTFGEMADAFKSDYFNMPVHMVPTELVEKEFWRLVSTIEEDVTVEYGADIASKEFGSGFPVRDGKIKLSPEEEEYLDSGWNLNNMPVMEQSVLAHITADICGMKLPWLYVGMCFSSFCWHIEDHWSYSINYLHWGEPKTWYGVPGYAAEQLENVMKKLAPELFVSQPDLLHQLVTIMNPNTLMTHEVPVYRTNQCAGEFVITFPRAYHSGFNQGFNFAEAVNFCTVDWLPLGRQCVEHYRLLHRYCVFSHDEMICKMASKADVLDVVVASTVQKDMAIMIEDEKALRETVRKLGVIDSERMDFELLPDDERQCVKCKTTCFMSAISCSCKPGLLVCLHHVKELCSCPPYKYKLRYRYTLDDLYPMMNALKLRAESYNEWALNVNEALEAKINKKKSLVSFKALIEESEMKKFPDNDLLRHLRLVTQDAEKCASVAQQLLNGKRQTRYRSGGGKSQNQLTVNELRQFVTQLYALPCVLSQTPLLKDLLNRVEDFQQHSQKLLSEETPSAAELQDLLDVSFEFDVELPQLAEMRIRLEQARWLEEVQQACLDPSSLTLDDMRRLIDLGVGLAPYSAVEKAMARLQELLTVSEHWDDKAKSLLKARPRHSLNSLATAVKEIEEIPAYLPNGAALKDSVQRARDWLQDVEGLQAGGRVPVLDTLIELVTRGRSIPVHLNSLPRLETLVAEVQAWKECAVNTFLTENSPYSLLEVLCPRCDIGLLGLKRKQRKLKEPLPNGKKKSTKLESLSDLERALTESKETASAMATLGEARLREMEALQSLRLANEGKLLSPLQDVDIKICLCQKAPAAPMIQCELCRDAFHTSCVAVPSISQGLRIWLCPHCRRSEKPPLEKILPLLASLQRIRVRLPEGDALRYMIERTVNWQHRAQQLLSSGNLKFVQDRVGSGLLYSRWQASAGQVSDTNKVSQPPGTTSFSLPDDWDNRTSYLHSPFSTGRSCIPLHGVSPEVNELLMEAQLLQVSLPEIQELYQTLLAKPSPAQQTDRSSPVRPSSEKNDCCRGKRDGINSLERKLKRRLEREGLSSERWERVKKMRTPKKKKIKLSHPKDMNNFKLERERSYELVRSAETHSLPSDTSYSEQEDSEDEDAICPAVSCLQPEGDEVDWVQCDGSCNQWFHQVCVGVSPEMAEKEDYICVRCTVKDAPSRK
Summary of the method: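 KDM5BDeltaAP (200nM final) preincubated 10 min with compound, then 12.5uM H3K4Me3, 25uM a-ketoglutarate, ascorbate, Fe(II), NAD+ and FDH added; 50mM HEPES pH 7.5, 0.01% Tween-20. NADH fluorescence (340/450 nm) change over 30 min, room temperature.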

[4] = qHTS to identify inhibitors of the type 1 interferon - major histocompatibility complex class I in skeletal muscle: primary screen against the NCATS Mechanism Interrogation Plate v5.0 (MIPE) Libary (AID 1347411); also: nearly all actives have a fitted effect of over 65% in size; also: potency is read from the fitted curve at half-maximal effect
Summary of the method: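 Immortalized human C25cl48 myoblasts with HiBit knocked into endogenous HLA-B*08:01 were stimulated with 4.0 ng/ml IFN-beta and exposed to compounds (11-point 1:3 titration, top 46 uM final) for 24 hrs at 37 C; HiBiT lytic luminescence measured.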

[5] = Validation qHTS assay for inhibitors of Activation Induced Cytidine Deaminase (AID): UDG Counterscreen signal (AID 1347427)
Summary of the method: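 Counterscreen read of UDG activity (2 U/mL, 4/3x) in the FRET deamination format with AID (1 uM, 4/3x), DJC20/DJC23 substrates (250 nM, 4x), 4 h at room temperature. NaOH stop, fluorescence at 560 ex/665 em.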

[6] = target: Single-stranded DNA cytosine deaminase (Homo sapiens) (UniProt Q9GZX7); assay: Validation qHTS assay for inhibitors of Activation Induced Cytidine Deaminase (AID): AID signal (AID 1347429)
Single-stranded DNA cytosine deaminase (Homo sapiens), sequence (Q9GZX7 whole entry, looked up): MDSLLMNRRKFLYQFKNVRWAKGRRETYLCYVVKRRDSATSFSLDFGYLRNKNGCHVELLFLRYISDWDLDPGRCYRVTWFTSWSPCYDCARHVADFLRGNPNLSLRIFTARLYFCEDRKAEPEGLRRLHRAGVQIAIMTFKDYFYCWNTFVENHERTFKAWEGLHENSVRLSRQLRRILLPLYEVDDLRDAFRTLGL
Summary of the method: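 AID and UDG were combined and compounds added at final up to 114 uM, then DJC20/DJC23 FRET substrate was added for 4 hr at room temperature. NaOH was then added for 30 min before fluorescence was read at 540/590 nm.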

[7] = Primary qHTS for inhibitors of La Crosse Virus (LACV) - induced cell death in SH-SY5Y cells (AID 1508616);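 also: top concentration of the series differs between compounds; higher means more rescue of cells from virus-induced death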
Summary of the method: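 Luminescent ATP readout (ATPLite 1step, 5 min room temperature) measured rescue from LACV-induced death after 6 days of infection at 0.01 MOI; normalized to infected DMSO wells and uninfected DMSO wells.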

[8] = qHTS to identify inhibitors of the type 1 interferon - major histocompatibility complex class I in skeletal muscle: primary screen against the NCATS Pharmaceutical Collection (AID 1347407);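 also: luminescence of HiBiT knocked into endogenous HLA-B as interferon-induced MHC class I level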; also: potency is read from the fitted curve at half-maximal effect
Summary of the method: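 Immortalized human myoblasts (C25cl48) with HiBiT knocked into endogenous HLA-B*08:01 were stimulated with 4 ng/ml IFN-beta and treated with compounds (8-point, 1:5, top 46 uM final) for 24 h at 37 C; HiBiT lytic luminescence read.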

[9] = target: Protein phosphatase 1D (Homo sapiens) (UniProt O15297); assay: RapidFire Mass Spectrometry qHTS Assay for Modulators of WT P53-Induced Phosphatase 1 (WIP1) (AID 1347424);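 also: amount of dephosphorylated VEPPL-S-QETFS peptide product formed by WIP1; series mostly up to about 63 µM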
Protein phosphatase 1D (Homo sapiens), sequence (O15297 whole entry, looked up): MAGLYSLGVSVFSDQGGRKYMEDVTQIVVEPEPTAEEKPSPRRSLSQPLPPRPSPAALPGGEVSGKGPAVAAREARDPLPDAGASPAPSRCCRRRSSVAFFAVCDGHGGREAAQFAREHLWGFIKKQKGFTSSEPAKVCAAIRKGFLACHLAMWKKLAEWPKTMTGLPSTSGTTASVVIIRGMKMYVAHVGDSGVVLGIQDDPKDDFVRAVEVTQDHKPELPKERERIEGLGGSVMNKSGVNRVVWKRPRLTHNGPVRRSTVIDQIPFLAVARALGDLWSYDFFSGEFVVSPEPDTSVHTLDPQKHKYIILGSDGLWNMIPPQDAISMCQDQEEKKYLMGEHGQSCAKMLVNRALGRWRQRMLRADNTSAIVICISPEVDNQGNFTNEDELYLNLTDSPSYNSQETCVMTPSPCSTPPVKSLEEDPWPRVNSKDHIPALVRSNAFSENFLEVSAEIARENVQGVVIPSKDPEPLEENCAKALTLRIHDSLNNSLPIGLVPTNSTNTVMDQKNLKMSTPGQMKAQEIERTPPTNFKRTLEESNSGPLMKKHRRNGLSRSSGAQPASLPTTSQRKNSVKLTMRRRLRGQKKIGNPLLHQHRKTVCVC
Summary of the method: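 10 nM WIP1 + cpd, 1 h RT; + 2 uM VEPPL-pS-QETFS, 5 min RT; stop 0.5% formic acid; labelled product standard 1 uM; RapidFire MS. Buffer 50 mM Tris pH 7.5, 30 mM MgCl2, 1 mM TCEP.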

[10] = target: Protein phosphatase 1D (Homo sapiens) (UniProt O15297); assay: Rhodamine-PBP qHTS Assay for Modulators of WT P53-Induced Phosphatase 1 (WIP1) (AID 1347425)
Summary of the method: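 WIP1 (5 nM final) was preincubated with compound for 1 hour at room temperature. It then dephosphorylated 10 uM VEPPL-pS-QETFS peptide in Tris-HCl pH 7.5 with 30 mM MgCl2. Released Pi was detected by 10 uM Rh-PBP fluorescence (ex 525/em 598 nm) read at 1-min intervals for 11 min, as delta f1 - f0.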

[11] = qHTS to identify inhibitors of the type 1 interferon - major histocompatibility complex class I in skeletal muscle: primary screen against the NCATS LOPAC collection (AID 1347405);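 also: lytic HiBiT luminescence reporting HLA-B protein level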
Summary of the method: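 Immortalized human C25cl48 myoblasts with HiBiT knocked into endogenous HLA-B*08:01 were stimulated with 4.0 ng/ml IFN-beta and given compounds in a 7-point, 1:4.3 titration from 46 uM final; after 24 hrs, lytic HiBiT luminescence was read.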

[12] = qHTS for inhibitors of adenylyl cyclases using a fission yeast platform: a pilot screen against the NCATS LOPAC library (AID 1347410)
Summary of the method: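 S. pombe CHP2027 (AC9-GNAS-PDE4D2) carrying a PKA-repressed fbp1-GFP reporter was exposed to LOPAC compounds (final up to 57 µM) for 18 h at 30C in the dark, in EMM with histidine, lysine and uracil; GFP gain-of-signal read by laser scanning cytometry.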

[13] = Confirmatory screen NINDS Rhodamine qHTS for Zika virus inhibitors (AID 1347161);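 also: purified Zika NS2B-NS3 protease with linked NS2B cofactor domain and Rhodamine110 peptide substrate; series mostly up to about 110 µM; nearly all actives have a fitted effect of over 60% in size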
Summary of the method: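 Kinetic fluorescence (Ex 480 nm, Em 540 nm) over 15 min with 1.5 microM Rhodamine110 peptide and 25 nM linked protease.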

[14] = Vero cells viability qHTS for Zika virus inhibitors (AID 1347167); also: potency is read from the fitted curve at half-maximal effect
Summary of the method: (§1)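 Compounds were tested in concentration series on cells grown in DMEM containing 4% FBS. After 24 to 48 hours, cellular ATP was measured by luminescence with CellTiter Glo.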

[15] = HepG2 cells viability qHTS for Zika virus inhibitors (AID 1347168); also: potency is read from the fitted curve at half-maximal effect
Summary of the method: as §1

[16] = Tertiary RLuc qRT-PCR qHTS assay for Zika virus inhibitors (AID 1347169); also: nearly all actives have a fitted effect of over 55% in size; also: potency is read from the fitted curve at half-maximal effect
Summary of the method: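 Vero cells (1,000 per well) plated overnight at 37 degrees C, treated with compound in DMSO, then infected with recombinant ZIKV-RLuc (Cambodian) at MOI 1-2 for 48-72 hrs. Live-cell Renilla luciferase substrate added; luminescence read after 1-1.5 hrs.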

[17] = ZIKV-mCherry secondary qHTS for Zika virus inhibitors (AID 1347158); also: top concentration of the series differs between compounds
Summary of the method: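 Vero cells, 5,000/well, plated overnight at 37 °C, then compound added and infected with recombinant ZIKV-mCherry at MOI 1 for 48-72 h. PFA-fixed, Hoechst nuclear stain, high-content imaging; cells with mCherry intensity above 450 RFU scored infected, reported as percent infection.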

[18] = test system: Zika virus NS2B-NS3 protease (linked); assay: 384 well plate NINDS AMC confirmatory qHTS for Zika virus inhibitors (AID 1347163);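 also: linked protease at 5 30 or 60 nM final depending on run; fluorescence of AMC released from Ac-VKTGKR-AMC peptide cleaved by the protease; top concentration of the series differs between compounds; nearly all actives have a fitted effect of over 50% in size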
Summary of the method: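 Linked protease 5/30/60 nM final; cpds up to 1 mM final, ~15 min preinc. Substrate Ac-VKTGKR-AMC 30 microM final. RT, dark, 25 min; FI ex 355/em 460; normalized to no-enzyme/no-inhibitor ctrls.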

Measured: Potency

CC(=O)O[C@H]1C(=O)[C@@]2(C)C([C@H](OC(=O)c3ccccc3)[C@]3(O)C[C@H](OC(=O)[C@H](O)[C@@H](NC(=O)c4ccccc4)c4ccccc4)C(C)=C1C3(C)C)[C@]1(OC(C)=O)CO[C@@H]1C[C@@H]2O (some centres undefined)
inactive: [1] | [2] | [3] | [4] | [5] | [6] | [7]

O=C(OC1C[C@H]2CC[C@@H](C1)[N+]21CCCC1)C(O)(c1ccccc1)c1ccccc1 (some centres undefined)
inactive: [1] | [2] | [8] | [9] | [10] | [7]

Clc1ccc(C(Cn2ccnc2)OCc2c(Cl)cccc2Cl)c(Cl)c1 (centres undefined)
inactive: [2] | [8] | [9] | [10] | [7]

O=C(O)c1cccc(-c2noc(-c3ccccc3F)n2)c1
inactive: [1] | [2] | [8] | [9] | [10] | [7]

OC(CN1CCN(c2cccc(Cl)c2)CC1)C(c1ccccc1)c1ccccc1 (centres undefined)
inactive: [1] | [2] | [3] | [5] | [6] | [7]

CN(C)CCCC1(c2ccc(F)cc2)OCc2cc(C#N)ccc21 (centres undefined)
inactive: [1] | [2] | [3] | [11] | [12] | [5] | [6] | [7]

COc1cc2c(cc1OC)C1CC(=O)C(CC(C)C)CN1CC2 (centres undefined)
inactive: [13] | [14] | [15] | [16] | [11] | [12] | [4] | [5] | [6] | [7]

Cc1nc(Nc2ncc(C(=O)Nc3c(C)cccc3Cl)s2)cc(N2CCN(CCO)CC2)n1
inactive: [17] | [1] | [2] | [18] | [9] | [10] | [7]
active: [14] 282000 nM | [15] 79400 nM | [16] 224 nM

Cc1nccn1CC1CCc2c(c3ccccc3n2C)C1=O (centres undefined)
inactive: [1] | [2] | [8] | [9] | [10] | [7]

CCC(C)(Oc1ccc(C2(c3ccc(OC(C)(CC)C(=O)O)cc3)CCCCC2)cc1)C(=O)O (centres undefined)
inactive: [8] | [4] | [10] | [7]
active: [1] 31600 nM

CC(C)C[C@H](NC(=O)[C@H](Cc1ccccc1)NC(=O)c1cnccn1)B(O)O
active: [15] 46.6 nM | [16] 37 nM | [8] 74.5 nM | [4] 41.5 nM
inactive: [1] | [2] | [14] | [9] | [10] | [7]
